Measured values: PubChem BioAssay (NCATS)
Inconclusive results are not listed. Activity calls are given as the source filed them. Unless noted, the call rests on the fitted dose curve; in most records, active means well fitted curve in the direction sought with a large enough effect; inconclusive means small, poorly fitted or top-dose-only effect, or another doubt; inactive means no such curve, though single readings can be large; an effect the other way counts as inactive or inconclusive.

Experiments:
[1] = target: Glutathione peroxidase 1 (Homo sapiens) (UniProt P07203); assay: Primary qHTS Assay for Inhibitors of Recombinant Selenoprotein Glutathione Peroxidase 1 (GPX1) (AID 1845191); further: nearly all actives have a fitted effect of over 65% in size; further: potency means the concentration at half of the fitted maximal effect; on activity, negative = inhibition: on the % scale 0 is the no-effect control and ±100 the full control effect
Chain of Glutathione peroxidase 1 (Homo sapiens) (P07203 whole entry, looked up): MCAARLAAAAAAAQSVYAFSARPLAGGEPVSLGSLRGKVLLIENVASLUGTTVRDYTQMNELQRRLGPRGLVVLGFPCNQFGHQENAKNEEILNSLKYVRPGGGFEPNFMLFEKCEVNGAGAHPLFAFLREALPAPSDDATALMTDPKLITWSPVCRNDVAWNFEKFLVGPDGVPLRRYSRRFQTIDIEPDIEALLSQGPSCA
In short: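 Recombinant GPX1 (10 nM final) was preincubated with compound for 30 min at room temperature, then reacted with 1 mM GSH, 0.5 mM CHP, 0.5 mM NADPH and 100 nM glutathione reductase; NADPH fluorescence (340/450 nm) was read at 0 and 15 min.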

[2] = Viability counterscreen for agonist of constitutive androstane receptor (CAR) against the NCATS DSHEA and TCM libraries (AID 1794838);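 further: cells exposed to compound for 24 h; 0% is about no effect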
In short: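 Multiplexed counterscreen: after 24 h compound exposure with 0.75 uM PK11195, HepG2-CYP2B6-hCAR viability was quantified fluorimetrically (CellTiter-Fluor, 405/540 nm) prior to the ONE-Glo luciferase read.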

[3] = HepG2 viability counterscreen (readout 1: protease activity) against the NCATS DSHEA and TCM libraries (AID 1794841);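 further: cells exposed to compounds for about 24 h before the protease read; 0% is about no effect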
In short: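 After HepG2 cells attach for ~4 h, substances are added and incubated ~24 h at 37C, 5% CO2. GF-AFC fluorescence then CellTiter-Glo luminescence give protease and ATP readouts.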

[4] = target: Phospholipid hydroperoxide glutathione peroxidase GPX4 (Homo sapiens) (UniProt P36969); assay: Primary qHTS Assay for Inhibitors of Recombinant Selenoprotein Glutathione Peroxidase 4 (GPX4) (AID 1845192); further: nearly all actives have a fitted effect of over 65% in size
Chain of Phospholipid hydroperoxide glutathione peroxidase GPX4 (Homo sapiens) (P36969 whole entry, looked up): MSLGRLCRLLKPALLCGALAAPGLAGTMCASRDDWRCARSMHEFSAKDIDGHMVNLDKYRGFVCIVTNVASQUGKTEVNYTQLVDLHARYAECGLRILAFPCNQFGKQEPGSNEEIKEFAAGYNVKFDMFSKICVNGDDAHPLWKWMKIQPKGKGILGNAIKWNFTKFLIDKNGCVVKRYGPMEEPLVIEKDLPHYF
In short: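 GR-coupled readout: 100 nM GR, 1 mM GSH, 0.5 mM NADPH; NADPH fluorescence (ex 340/em 450 nm) read at t=0 and after 15 min RT. GPX4 200 nM, preincubated 30 min with compound; substrate 0.5 mM CHP.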

[5] = target: Cytochrome P450 2C9 (Homo sapiens) (UniProt P11712); assay: qHTS for inhibitors of CYP2C9 against the NCATS DSHEA and TCM libraries (AID 1919973); further: potency means the concentration at half of the fitted maximal effect
Chain of Cytochrome P450 2C9 (Homo sapiens) (P11712 whole entry, looked up): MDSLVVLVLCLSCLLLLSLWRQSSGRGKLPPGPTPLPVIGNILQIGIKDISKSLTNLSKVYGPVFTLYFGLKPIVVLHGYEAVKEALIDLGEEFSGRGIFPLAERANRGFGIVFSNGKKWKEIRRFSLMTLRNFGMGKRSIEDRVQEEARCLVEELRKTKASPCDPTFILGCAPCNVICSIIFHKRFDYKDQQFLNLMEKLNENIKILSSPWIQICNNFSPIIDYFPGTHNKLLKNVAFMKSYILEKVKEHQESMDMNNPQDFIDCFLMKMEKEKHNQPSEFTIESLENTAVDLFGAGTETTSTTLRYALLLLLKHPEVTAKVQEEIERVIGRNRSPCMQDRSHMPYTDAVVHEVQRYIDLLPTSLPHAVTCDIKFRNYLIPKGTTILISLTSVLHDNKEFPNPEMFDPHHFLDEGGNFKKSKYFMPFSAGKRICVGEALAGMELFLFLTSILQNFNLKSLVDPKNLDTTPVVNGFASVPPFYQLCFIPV
In short: (§1)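 Light output from converted D-luciferin reports remaining CYP activity. Compounds preincubate with enzyme and substrate for 15 min; NADPH regeneration (1x final) runs the reaction for 30-45 min.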

[6] = target: Cytochrome P450 2C19 (Homo sapiens) (UniProt P33261); assay: qHTS for inhibitors of CYP2C19 against the NCATS DSHEA and TCM libraries (AID 1919974);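 further: luminescence from luciferin released by CYP2C19 oxidation of a pro-luciferin substrate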; further: potency means the concentration at half of the fitted maximal effect
Chain of Cytochrome P450 2C19 (Homo sapiens) (P33261 whole entry, looked up): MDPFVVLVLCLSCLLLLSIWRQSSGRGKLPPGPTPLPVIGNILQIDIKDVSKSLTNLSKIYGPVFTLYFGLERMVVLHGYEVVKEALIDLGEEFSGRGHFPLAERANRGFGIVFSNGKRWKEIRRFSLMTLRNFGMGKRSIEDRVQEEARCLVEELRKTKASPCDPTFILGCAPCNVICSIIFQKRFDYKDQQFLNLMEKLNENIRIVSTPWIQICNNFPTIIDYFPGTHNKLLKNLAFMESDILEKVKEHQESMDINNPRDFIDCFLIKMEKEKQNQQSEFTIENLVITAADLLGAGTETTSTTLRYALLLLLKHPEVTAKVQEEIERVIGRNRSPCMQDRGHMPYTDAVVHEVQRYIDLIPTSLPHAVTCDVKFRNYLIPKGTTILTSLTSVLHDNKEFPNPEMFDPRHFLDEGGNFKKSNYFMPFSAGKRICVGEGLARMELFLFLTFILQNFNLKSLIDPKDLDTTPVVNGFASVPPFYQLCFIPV
In short: as §1

[7] = KB-3-1 P-gp reporter qHTS against the NCATS DSHEA and TCM libraries (AID 1919975); further: 0% is about no effect
In short: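 Cell viability qHTS: 500 KB-3-1 cells/well, substances in titration, ~72 h, 37C; luminescent CellTiter-Glo read.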

[8] = target: Cytochrome P450 1A2 (Homo sapiens) (UniProt P05177); assay: qHTS for inhibitors of CYPIA2 against the NCATS DSHEA and TCM libraries (AID 1919976); further: potency means the concentration at half of the fitted maximal effect
Chain of Cytochrome P450 1A2 (Homo sapiens) (P05177 whole entry, looked up): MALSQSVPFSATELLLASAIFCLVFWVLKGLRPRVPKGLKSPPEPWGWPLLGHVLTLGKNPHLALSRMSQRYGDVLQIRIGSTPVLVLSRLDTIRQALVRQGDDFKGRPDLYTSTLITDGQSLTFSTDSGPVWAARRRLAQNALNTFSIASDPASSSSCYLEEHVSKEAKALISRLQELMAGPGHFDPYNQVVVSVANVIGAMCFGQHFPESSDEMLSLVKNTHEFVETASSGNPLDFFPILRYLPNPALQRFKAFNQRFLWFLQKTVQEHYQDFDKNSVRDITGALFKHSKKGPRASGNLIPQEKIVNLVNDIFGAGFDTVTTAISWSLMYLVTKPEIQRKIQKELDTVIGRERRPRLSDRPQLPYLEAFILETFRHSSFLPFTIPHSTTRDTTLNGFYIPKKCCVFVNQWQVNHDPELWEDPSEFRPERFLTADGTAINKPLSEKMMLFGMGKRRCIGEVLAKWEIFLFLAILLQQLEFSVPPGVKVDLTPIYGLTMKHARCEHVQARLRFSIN
In short: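 In this quantitative HTS, inhibition of recombinant human CYP1A2 was measured as loss of luciferin-derived luminescence. Turnover ran 30-45 min at RT after NADPH regeneration solution was added.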

[9] = qHTS Counterscreen for compound interference against the NCATS DSHEA and TCM libraries (AID 1919978); settings: firefly luciferase detection reagent interference, luminescence;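 further: compounds preincubated with 1 µM D-luciferin or buffer before detection reagent; % of control where 0% means no effect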
In short: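 Interference check: test samples were incubated with D-luciferin (final 1 uM) or buffer only for 15 min, room temperature, in a qHTS titration up to 39.8 uM, then developed with detection reagent and read by luminescence.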

[10] = Dual reporter qHTS for agonist of Pregnane X Receptor (hPXR) against the NCATS DSHEA and TCM libraries: Fluorescence readout (AID 1920058); further: 0% is about no effect
In short: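 Measures viability of the PXR reporter HepG2 line by protease-substrate fluorescence (405/540 nm), taken 1 h after CellTiter-Fluor addition. Substances are tested as concentration series over a ~24 h exposure, with rifampicin as agonist control.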

[11] = target: Nuclear receptor subfamily 1 group I member 2 (Homo sapiens) (UniProt O75469); assay: Dual reporter qHTS for antagonist of Pregnane X Receptor (hPXR) against the NCATS DSHEA and TCM libraries: Luminescence Readout (AID 1920060); further: 0% is about no effect
Chain of Nuclear receptor subfamily 1 group I member 2 (Homo sapiens) (O75469 whole entry, looked up): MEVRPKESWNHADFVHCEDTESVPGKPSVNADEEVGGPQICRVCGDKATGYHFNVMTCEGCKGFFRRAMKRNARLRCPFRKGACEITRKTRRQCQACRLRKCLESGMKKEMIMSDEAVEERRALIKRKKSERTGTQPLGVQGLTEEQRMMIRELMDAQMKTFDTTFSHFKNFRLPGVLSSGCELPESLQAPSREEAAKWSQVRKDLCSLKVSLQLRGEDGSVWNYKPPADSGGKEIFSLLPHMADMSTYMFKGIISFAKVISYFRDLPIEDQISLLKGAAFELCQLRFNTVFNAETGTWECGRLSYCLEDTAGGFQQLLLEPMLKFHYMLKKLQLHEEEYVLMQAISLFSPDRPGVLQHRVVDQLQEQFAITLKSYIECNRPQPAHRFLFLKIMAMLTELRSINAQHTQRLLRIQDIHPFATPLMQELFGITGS
In short: (§2)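 Rifampicin-stimulated (2 uM final) hPXR-luciferase HepG2 cells were treated for 24 h with DSNP/TCM substances. Viability came from CellTiter-Fluor fluorescence, reporter activity from ONE-Glo luminescence.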

[12] = Dual reporter qHTS for antagonist of Pregnane X Receptor (hPXR) against the NCATS DSHEA and TCM libraries: Fluorescence Readout (AID 1920061); further: 0% is about no effect
In short: as §2

[13] = target: Cytochrome P450 3A4 (Homo sapiens) (UniProt P08684); assay: qHTS for inhibitors of CYP3A4 against the NCATS DSHEA and TCM libraries (AID 1919971);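 further: on the % scale 0 is the no-effect control and ±100 the full control effect; inhibition lowers luminescence from luciferin made by CYP3A4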
Chain of Cytochrome P450 3A4 (Homo sapiens) (P08684 whole entry, looked up): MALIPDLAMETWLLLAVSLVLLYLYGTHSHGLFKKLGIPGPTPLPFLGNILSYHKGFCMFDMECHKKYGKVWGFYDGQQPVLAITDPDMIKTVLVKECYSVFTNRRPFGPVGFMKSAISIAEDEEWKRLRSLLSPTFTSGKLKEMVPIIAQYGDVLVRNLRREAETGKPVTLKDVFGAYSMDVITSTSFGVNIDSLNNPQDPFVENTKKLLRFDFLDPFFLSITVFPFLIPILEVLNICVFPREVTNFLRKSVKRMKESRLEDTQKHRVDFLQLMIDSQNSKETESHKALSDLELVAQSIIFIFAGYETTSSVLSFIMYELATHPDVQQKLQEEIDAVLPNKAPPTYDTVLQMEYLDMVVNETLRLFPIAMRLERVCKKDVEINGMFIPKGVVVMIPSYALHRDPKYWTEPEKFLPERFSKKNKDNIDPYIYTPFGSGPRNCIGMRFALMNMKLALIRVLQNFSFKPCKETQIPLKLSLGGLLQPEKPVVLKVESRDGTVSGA
In short: as §1

[14] = target: Cytochrome P450 2D6 (Homo sapiens) (UniProt P10635); assay: qHTS for inhibitors of CYP2D6 against the NCATS DSHEA and TCM libraries (AID 1919972); further: on the % scale 0 is the no-effect control and ±100 the full control effect
Chain of Cytochrome P450 2D6 (Homo sapiens) (P10635 whole entry, looked up): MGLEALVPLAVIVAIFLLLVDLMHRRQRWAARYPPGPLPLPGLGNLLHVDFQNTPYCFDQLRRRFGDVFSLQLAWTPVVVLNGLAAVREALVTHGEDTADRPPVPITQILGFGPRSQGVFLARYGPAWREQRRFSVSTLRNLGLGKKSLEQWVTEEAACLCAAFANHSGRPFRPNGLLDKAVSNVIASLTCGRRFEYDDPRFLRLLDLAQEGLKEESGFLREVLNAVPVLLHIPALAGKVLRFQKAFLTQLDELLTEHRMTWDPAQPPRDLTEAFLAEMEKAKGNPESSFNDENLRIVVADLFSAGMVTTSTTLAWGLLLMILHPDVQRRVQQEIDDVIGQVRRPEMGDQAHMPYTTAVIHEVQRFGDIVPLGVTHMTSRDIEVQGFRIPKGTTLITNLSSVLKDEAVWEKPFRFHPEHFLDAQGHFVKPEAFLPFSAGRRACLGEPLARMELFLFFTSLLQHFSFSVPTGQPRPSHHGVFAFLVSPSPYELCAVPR
In short: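 Steps: enzyme plus luciferin substrate dispensed; test substances pinned; 15 min RT; 1x NADPH regenerating solution added, 30–45 min RT protected from light; detection reagent, 30 min RT; luminescence measured. Minus-enzyme wells as background.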

[15] = target: Nuclear receptor subfamily 1 group I member 3 (Homo sapiens) (UniProt Q14994); assay: Primary qHTS for agonist of constitutive androstane receptor (CAR) against the NCATS DSHEA and TCM libraries (AID 1794839);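 further: HepG2 cells expressing human CAR with a CYP2B6 reporter plus PK11195 antagonist; 0% is about no effect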
Chain of Nuclear receptor subfamily 1 group I member 3 (Homo sapiens) (Q14994 whole entry, looked up): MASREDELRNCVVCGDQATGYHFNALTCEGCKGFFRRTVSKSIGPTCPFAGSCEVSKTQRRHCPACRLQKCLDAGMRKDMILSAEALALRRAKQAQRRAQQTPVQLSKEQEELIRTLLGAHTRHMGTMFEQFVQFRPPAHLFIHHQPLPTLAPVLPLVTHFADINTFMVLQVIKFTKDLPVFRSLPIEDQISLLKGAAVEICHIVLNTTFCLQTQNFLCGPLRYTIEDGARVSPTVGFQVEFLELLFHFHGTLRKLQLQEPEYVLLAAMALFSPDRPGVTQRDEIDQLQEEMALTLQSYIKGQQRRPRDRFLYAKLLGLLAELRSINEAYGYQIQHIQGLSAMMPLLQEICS
In short: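 Concentration–response screen in HepG2-CYP2B6-hCAR cells under 0.75 µM PK11195; 24 h exposure; luminescent reporter signal with multiplexed fluorescent viability.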

[16] = qHTS drug screen for cell cycle checkpoint inhibitors in PARPi-resistant BRCA-mutant ovarian cancer cell lines. (AID 1963452; calls by dose curve); settings: PEO1/OlaR viability, CellTiter-Glo luminescence, 96 h, stronger effect = lower value
In short: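 PEO1, PEO4 and PEO1/OlaR ovarian cancer cells, 600 per well, exposed 96 h at 37C to a dilution series. Viability read by CellTiter-Glo luminescence, normalized to DMSO and empty wells; activity summarized as Z-AUC.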

NC(=O)[C@H]1O[C@@H](O)[C@H](O)[C@@H](O)[C@@H]1O
inactive: Potency [1]

NC(N)=NCC1COC2(CCCCC2)O1 (centres undefined)
inactive: Potency [1]

Cc1ccc(S(=O)(=O)O)cc1C
inactive: Potency [1]

C=C1CC[C@H](O)C/C1=C\C=C1/CCC[C@]2(C)[C@@H]([C@H](C)CCCC(C)C)CC[C@@H]12
inactive: outcome [2] | outcome [3] | Potency [4] | outcome [7] | Potency [8] | max response [9] 0.0382% | outcome [10] | outcome [11] | outcome [12]
active: Potency [5] 25.1 µM | Potency [6] 25.1 µM

Nc1nc2c(c(=O)[nH]1)N(C=O)C(CNc1ccc(C(=O)N[C@@H](CCC(=O)O)C(=O)O)cc1)CN2 (some centres undefined)
inactive: activity, negative = inhibition [1] -12.1% [at 0.4 µM]

CC1=CCC2CC1C2(C)C (centres undefined)
inactive: outcome [3] | outcome [13] | outcome [14] | Potency [5] | outcome [7] | max response [9] 3.27% | outcome [10] | outcome [11] | outcome [12]
active: Potency [8] 3.55 µM

O=C(O[C@H]1CN2CCC1CC2)N1CCc2ccccc2[C@@H]1c1ccccc1
inactive: Potency [1]

COC1=C(OC)C(=O)C(C/C=C(\C)CC/C=C(\C)CC/C=C(\C)CC/C=C(\C)CC/C=C(\C)CC/C=C(\C)CC/C=C(\C)CC/C=C(\C)CC/C=C(\C)CCC=C(C)C)=C(C)C1=O
0.209: Z-AUC ([16]; measured here: PEO4 Z-AUC)
-0.0279: Z-AUC ([16]; measured here: PEO1 parental Z-AUC)
inactive: outcome [2] | Potency [15] | outcome [3] | Potency [1] | Potency [4] | outcome [13] | outcome [14] | Potency [5] | Potency [6] | outcome [7] | max response [9] 5.89% | outcome [10] | outcome [11] | outcome [12] | Z-AUC [16] -0.238

OCc1ccccc1
inactive: Potency [1]

CC(C)(O/N=C(\C(=O)N[C@@H]1C(=O)N2C(C(=O)[O-])=C(C[n+]3ccccc3)CS[C@H]12)c1csc(N)n1)C(=O)O
active: Potency [1] 7.85 µM

Cc1ncc(C[n+]2csc(CCO)c2C)c(N)n1
inactive: outcome [2] | Potency [15] | outcome [3] | Potency [1] | outcome [13] | outcome [14] | outcome [7] | max response [9] -0.256% | outcome [10] | outcome [12]

CC(C)=CCC/C(C)=C/C=C/C(C)=C/C=C/C(C)=C/C=C/C=C(C)/C=C/C=C(C)/C=C/C=C(\C)CCC=C(C)C
inactive: outcome [2] | Potency [15] | outcome [3] | Potency [1] | Potency [4] | outcome [13] | outcome [14] | Potency [5] | Potency [6] | outcome [7] | Potency [8] | max response [9] 0.511% | outcome [10] | outcome [11] | outcome [12]

O=C(O)/C=C/c1ccccc1
inactive: outcome [3] | Potency [1] | Potency [4] | outcome [13] | outcome [14] | Potency [5] | Potency [6] | outcome [7] | Potency [8] | max response [9] -1.31% | outcome [10] | outcome [11] | outcome [12]

CCCc1nc(C(C)(C)O)c(C(=O)OCc2oc(=O)oc2C)n1Cc1ccc(-c2ccccc2-c2nn[nH]n2)cc1
inactive: Potency [1]

CCCC(CCC)C(=O)OC1C[C@H]2CC[C@@H](C1)[N+]2(C)C (some centres undefined)
inactive: Potency [1]

Oc1cccc(O)c1O
inactive: outcome [2] | Potency [15] | outcome [3] | Potency [6] | outcome [7] | Potency [8] | max response [9] -3.78% | outcome [10] | outcome [11] | outcome [12]

CN(C)C=Nc1c(I)cc(I)c(CCC(=O)O)c1I
inactive: Potency [1]

CN1CCN(C(c2ccccc2)c2ccc(Cl)cc2)CC1 (centres undefined)
inactive: Potency [1]

O=C(O)CCC/C=C\C[C@@H]1[C@@H](/C=C/[C@@H](O)COc2cccc(Cl)c2)[C@H](O)C[C@@H]1O
inactive: Potency [1]

CCC(O)c1ccccc1 (centres undefined)
inactive: Potency [1]

CC/C=C\C/C=C\C/C=C\C/C=C\C/C=C\C/C=C\CCC(=O)O
inactive: outcome [2] | Potency [15] | outcome [3] | outcome [13] | Potency [5] | outcome [7] | Potency [8] | max response [9] -0.949% | outcome [10] | outcome [11] | outcome [12]

CCCC(=O)Nc1c(I)cc(I)c(CC(CC)C(=O)O)c1I (centres undefined)
inactive: Potency [1]

CC/C=C\C/C=C\C/C=C\C/C=C\C/C=C\CCCC(=O)O
inactive: outcome [2] | outcome [3] | Potency [1] | outcome [13] | outcome [14] | Potency [5] | Potency [6] | outcome [7] | Potency [8] | max response [9] 0.593% | outcome [10] | outcome [11] | outcome [12]

CC/C=C\C/C=C\C/C=C\CCCCCCCC(=O)O
inactive: outcome [2] | Potency [15] | outcome [3] | outcome [7] | Potency [8] | max response [9] -1.87% | outcome [10] | outcome [11] | outcome [12]
active: Potency [5] 7.94 µM
